Source: PubChem BioAssay (several laboratories)
Most compounds without a hit are left out; they make up all but 2.9% or so of the library.
EP2 mod – modulators of human EP2 prostaglandin E2 receptor | P43116 | EP2-expressing cells, cAMP HTRF FRET, PGE2 co-stimulation | induction, % at 25 µM | 260,000 compounds, 0.83% hits;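 active = compounds whose cAMP rise, as percent of the full-agonist control response, exceeds 60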;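 also: rat C6 glioma line stably carrying human EP2 under a CMV promoter; the protocol text gives 20 µM as final concentration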
RAM network inh – blocks the yeast RAM network; S. cerevisiae dse1pr::URA3 reporter, 5-FOA growth OD615, 2 d; analog-sensitive cbk1-as2 kinase mutant strain; inhibition, % at 50 µM; 190,000 compounds, 1.8% hits;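 active = inhibition above a set limit, 3 SD over mean compound inhibition, cut at about 8.4% in these data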;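 also: inhibition rescues growth on 5-FOA so higher OD means more RAM inhibition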
EP2 antag – blocks the human prostaglandin E2 receptor EP2; P43116; C6 glioma cells expressing human EP2, cAMP TR-FRET; cells stimulated with saturating PGE2; inhibition, % at 25 µM; 260,000 compounds, 0.52% hits; AID 1422;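 active = percent inhibition above 40 after rounding to a whole number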;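 also: rat C6 glioma host cells with rolipram phosphodiesterase inhibitor present; the protocol text gives 20 µM as final concentration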
NR1D1 modulator – modulates human Rev-erb alpha binding to DNA | P20393 | Rev-erbα–FITC-DNA binding, fluorescence polarization, 90 min | activity, % at 10 µM | 370,000 compounds, 0.79% hits | AID 1259318;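 active = activity above about 14%, limit read from the data; passing the limit was not always enough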
Target sequence (P20393 whole entry, looked up): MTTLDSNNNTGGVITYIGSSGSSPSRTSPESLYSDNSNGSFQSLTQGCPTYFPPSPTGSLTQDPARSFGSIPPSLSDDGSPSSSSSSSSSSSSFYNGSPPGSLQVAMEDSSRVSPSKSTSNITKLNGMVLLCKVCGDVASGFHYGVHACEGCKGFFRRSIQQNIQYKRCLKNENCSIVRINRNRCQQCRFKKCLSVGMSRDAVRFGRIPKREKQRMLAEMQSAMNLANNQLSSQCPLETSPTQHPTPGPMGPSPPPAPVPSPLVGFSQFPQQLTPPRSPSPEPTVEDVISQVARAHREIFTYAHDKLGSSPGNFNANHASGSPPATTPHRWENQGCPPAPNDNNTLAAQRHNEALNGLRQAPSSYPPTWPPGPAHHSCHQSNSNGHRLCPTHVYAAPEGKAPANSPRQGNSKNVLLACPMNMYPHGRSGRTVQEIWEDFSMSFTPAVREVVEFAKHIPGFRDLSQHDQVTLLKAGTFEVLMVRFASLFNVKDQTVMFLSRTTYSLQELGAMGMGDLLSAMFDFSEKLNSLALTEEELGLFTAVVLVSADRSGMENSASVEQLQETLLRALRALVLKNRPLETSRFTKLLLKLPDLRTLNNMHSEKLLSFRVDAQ
PG9 binder – PG9 antibody binding by small molecule; 360,000 compounds, 0.43% hits; TR-FRET gp120-PG9 antibody binding; inhibition, % at 6.7 µM; AID 624416; in the data active = inhibition above about 8.5%
SKN-1 inh – C. elegans SKN-1 inhibition. C. elegans VP596 Pgst-4::GFP/RFP ratio, acrylamide-induced, 24 h. inhibition, % at 21.8 µM. 360,000 compounds, 0.49% hits. AID 624304;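 active = interference check ratio from 0.5 to 1.5 plus GFP to RFP signal ratio inhibition reaching or exceeding a fixed threshold, cut at about 30% in these data, passing the limit was not always enough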
Numbers stand for hits; . = inactive; / = not tested or not shown; ! = not active in a repeat.

SMILES	EP2 mod	RAM network inh	EP2 antag	NR1D1 modulator	PG9 binder	SKN-1 inh
CC(OC(=O)C1=COCCO1)C(=O)Nc1ccc(Oc2ccccc2)cc1 (configuration not stated)	.	10	.	.	.	.
Nc1ncnc2nc[nH]c12.Nc1ncnc2nc[nH]c12.[Cl][Pt]([Cl])([Cl])[Cl]	.	/	46.6	/	/	/
COc1cccc(-n2c(SCC(=O)N3C(C)CCCC3C)nnc2-c2ccncc2)c1 (configuration not stated)	.	/	.	/	/	/
COc1ccccc1NC(=O)C1=C(C)NC(SCC(=O)c2ccc(C)cc2)=C(C#N)C1c1ccco1 (configuration not stated)	.	8.8	/	.	.	/
CCOC(=O)C1CCN(C(c2cc3cc(OC)ccc3[nH]c2=O)c2nnnn2C(C)(C)C)CC1 (configuration not stated)	.	/	.	/	/	/
COc1ccc(C2NC(=O)NC(c3ccccc3)=C2c2nc3ccccc3s2)cc1 (configuration not stated)	.	8.7	.	.	.	.
Cc1ccc2nc(N3C(=O)C(O)=C(C(=O)c4cc5ccccc5o4)C3c3cccs3)sc2c1 (configuration not stated)	.	.	/	/	/	.
NS(=O)(=O)c1ccc(N=Nc2ccc(O)c(C(=O)O)c2)cc1	.	/	.	/	/	/
CCCCSc1nc(C)c(C(C)=O)cc1C#N	.	10	.	.	.	.
COc1cc2nncc(SCc3ccc(Cl)c(Cl)c3)c2cc1OC	.	/	54	/	/	/
CNC(=S)N(Cc1ccco1)Cc1cc2ccc(C)c(C)c2[nH]c1=O	.	/	.	/	/	/
COc1ccccc1/C=C(\NC(=O)c1ccc(OC)c(OC)c1)C(=O)Nc1cccc([N+](=O)[O-])c1	.	.	.	.	.	.
CCCCCOc1ccccc1C(=O)NCCC(=O)O	.	.	.	.	.	38
COc1ccc(-c2cc3nccc(C4CCN(C(=O)OC(C)(C)C)CC4)n3n2)cc1OC	80	/	/	/	/	/
O=C(c1ccc(NC(=O)C23CC4CC(CC(C4)C2)C3)cc1)N1CCOCC1	.	/	.	/	/	/
COc1cc(/C=C/C(=O)CC(=O)/C=C/c2ccc(O)c(OC)c2)ccc1O	.	8.7	74	.	.	.
CCCCCC(=O)NC(=S)Nc1ccc(N2CCCCC2)c(Cl)c1	.	9.6	.	.	.	.
COC(=O)c1c(NC(=O)c2ccc(C)cc2)sc(C(=O)Nc2ccccc2OC)c1C	.	/	.	/	/	/
COC(=O)c1ccccc1NC(=S)N(CCCO)Cc1cc2cc(C)ccc2[nH]c1=O	.	/	.	/	/	/
Cc1nc2ccccc2c(=O)n1CCc1ccccc1	/	/	/	.	.	.
O=C(Cn1nc(C(F)(F)F)c2c1CCCC2)NC1CCCCC1	.	/	.	/	/	/
c1ccc(-c2csc(-c3ccncc3)n2)cc1	.	.	.	.	.	70
Fc1ccc(-n2nnc(-c3cccnc3Cl)n2)cc1	.	.	.	.	.	67.8
COc1ccc(CC(=O)N2CCCC(C)C2)cc1 (configuration not stated)	.	.	.	.	.	37.3
Cc1cccc(N(CC(=O)NCCSc2nc3ccccc3s2)S(=O)(=O)c2ccccc2)c1	.	11	.	/	/	/
SMILES	EP2 mod	RAM network inh	EP2 antag	NR1D1 modulator	PG9 binder	SKN-1 inh
Cc1ccc(-c2nc(-c3ccncc3)no2)cc1	.	/	.	.	.	42
O=C(O)CCN1C(=O)c2ccc(Oc3ccc4c(c3)C(=O)N(CCC(=O)O)C4=O)cc2C1=O	.	10	.	.	.	.
Cc1cc(N2CCOCC2)ccc1/C=C1\SC(=O)N(C(C)C)C1=O	.	11	.	.	.	.
COc1ccccc1-c1c(C(F)(F)F)oc2cc(OC(=O)c3cccc([N+](=O)[O-])c3C)ccc2c1=O	.	.	.	.	.	36
COc1ccc(/C(N)=N/OC(=O)c2ccc(Br)o2)cc1	/	/	/	.	.	.
CCN1CCN(c2nc3c(c(=O)[nH]c(=O)n3C)n2Cc2cccc(C)c2)CC1	/	/	/	.	.	.
COc1ccc(-c2cc([C@H](O)[C@@H]3CCCCN3)c3ccccc3n2)cc1	.	/	50	/	/	/
C[N+]12CCCCC1C(COC(=O)C1(c3ccccc3)CCCC1)CCC2 (configuration not stated)	.	/	.	/	/	/
CCc1cc2cc(C)cc(C)c2nc1SCC(=O)NCc1ccc2c(c1)OCO2	70	/	.	/	/	/
COCc1nnc(NC(=O)c2ccc(OC)cc2OC)s1	.	.	.	.	.	.
COc1cccc(Cn2c3cc(C)sc3c3cnn(Cc4cccnc4)c(=O)c32)c1	.	/	/	/	/	/
Cc1cc(C(F)(F)F)c2c(NCc3cccc4cccnc34)n[nH]c2n1	.	/	.	/	/	/
Cc1ccc(NC(=O)CN2CCC3(CC2)CC(O)c2ccccc2O3)cc1 (configuration not stated)	.	/	.	/	/	/
N=C1/C(=C/c2cccn2-c2ccc([N+](=O)[O-])cc2)C(=O)N=C2SC=CN12	.	10	.	.	.	.
O=C(Nc1ccccc1-c1nc2ccccc2s1)c1cccnc1Cl	63	.	.	.	11	.
COc1ccccc1/C=C/C(=O)c1ccc(Cl)cc1	.	.	.	.	.	.
Cc1cc(NC(=O)c2ccc([N+](=O)[O-])o2)ccc1NC(=O)c1ccco1	.	.	64	.	.	.
C=CCOc1ccc2c(c1)c(S(=O)(=O)c1ccc(C)cc1)cn2COC	/	9.9	/	.	.	.
CC1CCN(S(=O)(=O)N2CCN(CC(O)c3cn(C)c4ccccc34)CC2)CC1 (configuration not stated)	.	/	.	/	/	/
CCOC(=O)c1cc2sccc2n1Cc1ccccc1	63	.	.	.	.	.
Cc1ccc(C)n1-c1ccccc1N1CCCCC1	63	.	.	.	.	.
CCOC(=O)c1cc2sccc2n1CCCN1C(=O)c2ccccc2C1=O	.	9.0	.	.	.	.
O=C(CSc1cccc2cccnc12)OCC(=O)c1ccc(Br)cc1	.	9.6	.	.	.	.
CCOC(=O)CCc1c(C)nc(SCCCn2c(=O)[nH]c3ccccc32)c(C#N)c1C	.	9.4	.	.	.	.
COc1cccc(-c2noc(-c3cccs3)n2)c1	.	.	.	.	.	91
SMILES	EP2 mod	RAM network inh	EP2 antag	NR1D1 modulator	PG9 binder	SKN-1 inh
CN(C)C/C=C(/c1ccc(Br)cc1)c1cccnc1	.	/	42.9!	.	.	.
COCCCNC(=O)c1c(N)n(/N=C/c2ccccn2)c2nc3ccccc3nc12	/	.	/	.	.	.
COc1ccccc1C1(O)CCCN(C(=O)c2ccnn2C(C)C)C1 (configuration not stated)	.	/	.	/	/	/
O=C(/C=C\c1ccc(-c2ccccc2)o1)c1ccccc1	.	9.6	.	.	.	.
COc1cccc(NC(=O)NNC(=O)c2ccc3c(c2)NC(=O)C(C)(C)O3)c1	/	/	/	.	.	40
C=CCN1CCN(C(c2ccc(OC)cc2)c2nnnn2C(C)(C)C)CC1 (configuration not stated)	.	/	.	/	/	/
O=[N+]([O-])c1cccc(C(=Nc2ccccc2Cl)NO)c1	.	.	.	.	.	.
